# Laboratory results published in the supplement of paper PMC8728848.
# This excerpt belongs to a sample that is enriched for the strongest signals.
# What was measured:
# Experiment in all cases: glycan array binding signal (z-score within array); higher = stronger binding
# Settings in all cases: glycan notation: IUPAC condensed, linker removed
# [1] = target: Fuc(a1-2)Gal(b1-4)GlcNAc(b1-2)Man
# In short: (§1)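 Glycan array data came from 3228 arrays in the Consortium for Functional Glycomics database, and only arrays with an available protein sequence were kept. Glycan names were put into IUPAC-condensed notation, and columns mapping to the same glycan were averaged. The binding signal is a within-array Z-score, averaged across arrays of one protein sequence run at different concentrations or buffers and across linkers. A negative Z-score can be read as non-binding.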
# [2] = target: Fuc(a1-2)Gal(b1-4)GlcNAc(b1-2)Man(a1-3)[Fuc(a1-2)Gal(b1-4)GlcNAc(b1-2)Man(a1-6)]Man(b1-4)GlcNAc(b1-4)GlcNAc
# In short: as §1
# [3] = target: Fuc(a1-2)Gal(b1-4)[Fuc(a1-3)]GlcNAc(b1-2)Man(a1-3)[Fuc(a1-2)Gal(b1-4)[Fuc(a1-3)]GlcNAc(b1-2)Man(a1-6)]Man(b1-4)GlcNAc(b1-4)[Fuc(a1-6)]GlcNAc
# In short: as §1
# [4] = target: Fuc(a1-2)Gal6S(b1-4)Glc
# In short: as §1
# [5] = target: Fuc(a1-2)[Gal(a1-3)]Gal(b1-3)GlcNAc(b1-2)Man(a1-3)[Fuc(a1-2)[Gal(a1-3)]Gal(b1-3)GlcNAc(b1-2)Man(a1-6)]Man(b1-4)GlcNAc(b1-4)GlcNAc
# In short: as §1
# [6] = target: Fuc(a1-2)[GalNAc(a1-3)]Gal(b1-3)GlcNAc
# In short: as §1
# [7] = target: Fuc(a1-2)[GalNAc(a1-3)]Gal(b1-4)Glc
# In short: as §1
# [8] = target: Fuc(a1-3)[Gal(b1-4)]GlcNAc(b1-2)Man(a1-3)[Fuc(a1-3)[Gal(b1-4)]GlcNAc(b1-2)Man(a1-6)]Man(b1-4)GlcNAc(b1-4)GlcNAc
# In short: as §1
# [9] = target: Gal(a1-3)Gal(b1-3)[Fuc(a1-4)]GlcNAc(b1-2)Man(a1-3)[Gal(a1-3)Gal(b1-3)[Fuc(a1-4)]GlcNAc(b1-2)Man(a1-6)]Man(b1-4)GlcNAc(b1-4)GlcNAc
# In short: as §1
# [10] = target: Gal(a1-3)[Gal(a1-4)]Gal(b1-4)GlcNAc
# In short: as §1
# [11] = target: Gal(b1-3)GlcNAc(b1-2)[Gal(b1-3)GlcNAc(b1-6)]Man(a1-6)[Gal(b1-3)GlcNAc(b1-2)Man(a1-3)]Man(b1-4)GlcNAc(b1-4)GlcNAc
# In short: as §1
# [12] = target: Gal(b1-3)GlcNAc(b1-6)GalNAc
# In short: as §1
# [13] = target: Gal(b1-3)[Fuc(a1-4)]GlcNAc
# In short: as §1
# [14] = target: Gal(b1-4)GlcNAc(b1-2)Man
# In short: as §1
# [15] = target: Gal(b1-4)GlcNAc(b1-2)Man(a1-3)[Gal(b1-4)GlcNAc(b1-2)Man(a1-6)]Man(b1-4)GlcNAc(b1-4)[Fuc(a1-6)]GlcNAc
# In short: as §1
# [16] = target: Gal(b1-4)GlcNAc(b1-2)Man(a1-6)[Man(a1-3)]Man(b1-4)GlcNAc(b1-4)GlcNAc
# In short: as §1
# [17] = target: Gal(b1-4)GlcNAc(b1-3)Gal(b1-4)GlcNAc(b1-3)Gal(b1-4)GlcNAc(b1-3)Gal(b1-4)GlcNAc(b1-3)Gal(b1-4)GlcNAc(b1-2)Man(a1-3)[Gal(b1-4)GlcNAc(b1-3)Gal(b1-4)GlcNAc(b1-3)Gal(b1-4)GlcNAc(b1-3)Gal(b1-4)GlcNAc(b1-3)Gal(b1-4)GlcNAc(b1-2)Man(a1-6)]Man(b1-4)GlcNAc(b1-4)GlcNAc
# In short: as §1
# [18] = target: Gal(b1-4)GlcNAc(b1-3)Gal(b1-4)GlcNAc(b1-3)Gal(b1-4)GlcNAc(b1-3)Gal(b1-4)GlcNAc(b1-3)Gal(b1-4)GlcNAc(b1-3)Gal(b1-4)GlcNAc(b1-2)Man(a1-3)[Gal(b1-4)GlcNAc(b1-3)Gal(b1-4)GlcNAc(b1-3)Gal(b1-4)GlcNAc(b1-3)Gal(b1-4)GlcNAc(b1-3)Gal(b1-4)GlcNAc(b1-3)Gal(b1-4)GlcNAc(b1-2)Man(a1-6)]Man(b1-4)GlcNAc(b1-4)GlcNAc
# In short: as §1
# [19] = target: Gal(b1-4)GlcNAc(b1-3)Gal(b1-4)GlcNAc(b1-3)GalNAc
# In short: as §1
# [20] = target: Gal3S6S(b1-4)GlcNAc
# In short: as §1
# [21] = target: GalNAc3S(b1-4)[Fuc(a1-3)]GlcNAc
# In short: as §1
# [22] = target: GlcA3S(b1-3)Gal(b1-4)GlcNAc(b1-2)Man
# In short: as §1
# [23] = target: GlcNAc(a1-4)Gal(b1-4)GlcNAc(b1-3)Gal(b1-4)GlcNAc(b1-3)Gal(b1-4)GlcNAc
# In short: as §1
# [24] = target: GlcNAc(b1-2)Man(a1-3)[GlcNAc(b1-4)][GlcNAc(b1-2)Man(a1-6)]Man(b1-4)GlcNAc(b1-4)GlcNAc
# In short: as §1
# [25] = target: GlcNAc(b1-2)[GlcNAc(b1-4)]Man(a1-3)[GlcNAc(b1-2)Man(a1-6)]Man(b1-4)GlcNAc(b1-4)GlcNAc
# In short: as §1
# [26] = target: GlcNAc(b1-3)Gal(b1-4)Glc
# In short: as §1
# [27] = target: GlcNAc(b1-3)Gal(b1-4)GlcNAc(b1-3)Gal(b1-4)GlcNAc
# In short: as §1
# [28] = target: GlcNAc(b1-3)Gal(b1-4)GlcNAc(b1-3)Gal(b1-4)GlcNAc(b1-3)Gal(b1-4)GlcNAc(b1-2)Man(a1-3)[GlcNAc(b1-3)Gal(b1-4)GlcNAc(b1-3)Gal(b1-4)GlcNAc(b1-3)Gal(b1-4)GlcNAc(b1-2)Man(a1-6)]Man(b1-4)GlcNAc(b1-4)[Fuc(a1-6)]GlcNAc
# In short: as §1
# [29] = target: GlcNAc(b1-3)Gal(b1-4)GlcNAc(b1-3)GalNAc
# In short: as §1
# [30] = target: Kdn(a2-6)Gal(b1-4)GlcNAc
# In short: as §1
# [31] = target: Man(a1-2)Man(a1-3)[Man(a1-2)Man(a1-6)]Man
# In short: as §1
# [32] = target: Man(a1-3)[Man(a1-6)]Man(a1-6)[Man(a1-3)]Man(b1-4)GlcNAc(b1-4)GlcNAc
# In short: as §1
# [33] = target: MurNAc(b1-4)GlcNAc
# In short: as §1
# [34] = target: Neu5Ac(a2-3)Gal(b1-3)GalNAc
# In short: as §1
# [35] = target: Neu5Ac(a2-3)Gal(b1-3)]Neu5Ac(a2-3)Gal(b1-4)]GlcNAc
# In short: as §1
# [36] = target: Neu5Ac(a2-3)Gal(b1-4)GlcNAc(b1-2)[Neu5Ac(a2-3)Gal(b1-4)GlcNAc(b1-4)]Man(a1-3)[GlcNAc(b1-4)][Neu5Ac(a2-3)Gal(b1-4)GlcNAc(b1-4)Man(a1-6)]Man(b1-4)GlcNAc(b1-4)GlcNAc
# In short: as §1
# [37] = target: Neu5Ac(a2-3)Gal(b1-4)GlcNAc(b1-3)Gal(b1-4)GlcNAc(b1-3)GalNAc
# In short: as §1
# [38] = target: Neu5Ac(a2-3)[GalNAc(b1-4)]Gal(b1-4)Glc
# In short: as §1
# [39] = target: Neu5Ac(a2-6)Gal(b1-4)GlcNAc(b1-2)Man(a1-3)[Neu5Ac(a2-6)Gal(b1-4)GlcNAc(b1-2)Man(a1-6)]Man(b1-4)GlcNAc(b1-4)GlcNAc
# In short: as §1
# [40] = target: Neu5Ac(a2-8)Neu5Gc(a2-3)Gal(b1-4)GlcNAc
# In short: as §1
# [41] = target: Neu5Gc(a2-3)Gal(b1-4)Glc
# In short: as §1
# [42] = target: Neu5Gc(a2-6)Gal(b1-4)GlcNAc
# In short: as §1
binder,measurement,setting,value
PX15618A-bth-503-24-503 (Bacteroides thetaiotaomicron) (protein) NKSEDKLSGDDFWAQGNETNAEAFLLSIYNSFRNATMSQRPFLTYSGDMRCAPITAYSTGDKYVAYLANNDMGELRNTYPDDARGGLIMQWDVFYTAIQDANILLAEIDKVPGMDELKRSRFKAEAIFMRSLSYFFIVRAFGDVPYYTNAYNEAPLPRTNMVIVLQNCLADLQPLLDDDPGAEVLPWSYSSYSSKGIRASRGSVIALMMHINLWLVQFDAQNKEQYYRNVVSLGEELERNNGAYSLLDINRSSVIFAGGSDEGLFEIAQNINFNEIFMMNAKFSDNVSYSCLNKSMPLFCYSGDYLMTLFPMYEDDARKELWFDEKIYSTSVSSSAPKEIKKFWNIDTYGNGTITSNSGNQIVFRYAGALLLYAEALAALGTNDTKACELLNRVRNRAHASEINTSGSELMDAIFWERCRELIGEGHYYYDLVRTGKVYNRNYCMNPMTRTNFNVGAWTWPIHRNALKNNTQIGLNLFWE,glycan array binding signal (z-score),[1],-0.103
same,glycan array binding signal (z-score),[2],2.2
same,glycan array binding signal (z-score),[3],0.352
same,glycan array binding signal (z-score),[4],2.77
same,glycan array binding signal (z-score),[5],-0.62
same,glycan array binding signal (z-score),[6],-0.665
same,glycan array binding signal (z-score),[7],-0.32
same,glycan array binding signal (z-score),[8],-0.28
same,glycan array binding signal (z-score),[9],6.49
same,glycan array binding signal (z-score),[10],3.72
same,glycan array binding signal (z-score),[11],2.47
same,glycan array binding signal (z-score),[12],2.58
same,glycan array binding signal (z-score),[13],-0.361
same,glycan array binding signal (z-score),[14],-0.307
same,glycan array binding signal (z-score),[15],0.092
same,glycan array binding signal (z-score),[16],12.1
same,glycan array binding signal (z-score),[17],2.83
same,glycan array binding signal (z-score),[18],2.95
same,glycan array binding signal (z-score),[19],-0.08
same,glycan array binding signal (z-score),[20],3.43
same,glycan array binding signal (z-score),[21],-0.361
same,glycan array binding signal (z-score),[22],-0.619
same,glycan array binding signal (z-score),[23],-0.188
same,glycan array binding signal (z-score),[24],-0.381
same,glycan array binding signal (z-score),[25],-0.803
same,glycan array binding signal (z-score),[26],-0.199
same,glycan array binding signal (z-score),[27],-0.161
same,glycan array binding signal (z-score),[28],0.037
same,glycan array binding signal (z-score),[29],0.059
same,glycan array binding signal (z-score),[30],0.229
same,glycan array binding signal (z-score),[31],-0.505
same,glycan array binding signal (z-score),[32],0.524
same,glycan array binding signal (z-score),[33],0.506
same,glycan array binding signal (z-score),[34],-0.436
same,glycan array binding signal (z-score),[35],0.09
same,glycan array binding signal (z-score),[36],-0.189
same,glycan array binding signal (z-score),[37],-0.707
same,glycan array binding signal (z-score),[38],-0.82
same,glycan array binding signal (z-score),[39],-0.217
same,glycan array binding signal (z-score),[40],13.7
same,glycan array binding signal (z-score),[41],-0.471
same,glycan array binding signal (z-score),[42],-0.58
